High-throughput results (PubChem BioAssay)
Most compounds without a hit are left out; they make up all but 4.1% or so of the library.
EBV LMP1 NFkB – EBV LMP1-driven NF-kappaB luciferase reporter inhibitors, primary screen, cell-based, luminescence, single point. LMP1-induced NF-kappaB luciferase reporter cells. inhibition, % at 12.5 µM. 350,000 tested, 0.69% active; in the data active means inhibition above about 41%; inconclusive means no clear call, values can overlap the other calls;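 further: 0% = neutral control wells and 100% = reference inhibitor control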
Peg3 prom inh – Peg3 promoter-driven luciferase inhibitors, primary screen, cell-based, HeLa, luciferase luminescence. HeLa PEG-Prom luciferase reporter, overnight. inhibition, % at 20 µM. 360,000 tested, 1.7% active. AID 588405, 2011;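 active means inhibition of at least 50% at 20 µM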
TWEAK-Fn14 inh – inhibitors of TWEAK-Fn14 signaling, primary screen, luciferase reporter cells, uHTS; TWEAK-stimulated Fn14 reporter cells, luciferase luminescence, 8 h; inhibition, % at 10 µM; 360,000 tested, 2% active; in the data active means inhibition above about 50%
MITF TRPM1 inh – inhibitors of MITF-dependent TRPM1 promoter reporter, primary screen, cell-based, SK-MEL-5, single point, luciferase. SK-MEL-5 TRPM1 promoter luciferase, 24 h. inhibition, % at 12.5 µM. 330,000 tested, 0.83% active. AID 488899, 2010;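 active means mean inhibition across replicates of 60% or more, whatever share of single replicates reaches that level; inconclusive means some that reach 60%, reason not given; inactive means mean inhibition across replicates below 60%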
Shn3 3UTR inh – reduction of Shn3 3'UTR firefly luciferase signal, primary screen, Schnurri-3 inhibitor project, cell-based, Clone20 osteoblasts, set 2. inhibition, % at 12.5 µM. Clone20 osteoblast Shn3 3'UTR firefly luciferase, 24 h. 360,000 tested, 0.52% active. AID 588674, 2011;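 active means mean inhibition of at least 75% with every replicate also reaching 75%; inconclusive means mean inhibition at least 75% but some replicate below; inactive means mean inhibition below 75%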;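 further: 0% = median of neutral control wells and 100% = pilot-screen positive control compound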
TROY NFkB inh – inhibitors of TROY-driven NF-kB signaling, primary screen, Q293 LMP1-TROYcd cells, NF-kB luciferase, uHTS; Q293 LMP1-TROYcd NF-kB luciferase reporter, 4 h; inhibition, % at 10 µM; 360,000 tested, 0.98% active; AID 1347056, 2019;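 active means compounds whose plate-normalised and pattern-corrected inhibition of the luciferase reporter signal at the single screening dose is 50% or more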
Starred values were filed as active, the others as inactive.

Results for CC1=C(CC(=O)O)c2cc(F)ccc2C1=Cc1ccc(S(C)(=O)=O)cc1 ?
EBV LMP1 NFkB: 83.5*; Peg3 prom inh: 8.6; TWEAK-Fn14 inh: -2.9; MITF TRPM1 inh: 2.3; Shn3 3UTR inh: -2.9; TROY NFkB inh: 0.4

What do the screens show for `Cc1noc(C)c1C(=O)Nc1ccc(N(C)C)cc1`?
EBV LMP1 NFkB: -2.9; Peg3 prom inh: 10.5; TWEAK-Fn14 inh: -16.4; MITF TRPM1 inh: 2.4; Shn3 3UTR inh: -1.1; TROY NFkB inh: 10.6

How did CN1CCN(C(=O)c2ccc(S(=O)(=O)N(C)c3ccccc3)cc2)CC1 do in these assays?
EBV LMP1 NFkB: 11.8; Peg3 prom inh: -1.9; TWEAK-Fn14 inh: -1.2; Shn3 3UTR inh: 4.8; TROY NFkB inh: -9.8

What do the screens show for `O=C(Nc1nc2ccc(SC(F)F)cc2s1)c1ccc(NS(=O)(=O)c2ccc(F)c(F)c2)cc1`?
EBV LMP1 NFkB: -18.5; Peg3 prom inh: -76.1; TWEAK-Fn14 inh: 71.0*; MITF TRPM1 inh: -6.2; Shn3 3UTR inh: 0.7; TROY NFkB inh: 54.5*

What do the screens show for `O=CC1=C(c2ccccc2)Oc2ccccc2O1`?
EBV LMP1 NFkB: 4.4; Peg3 prom inh: 97.9*; TWEAK-Fn14 inh: 58.3*; MITF TRPM1 inh: 12.3; Shn3 3UTR inh: 3.6; TROY NFkB inh: 38.0

What do the screens show for `Cc1ccc(C(=O)NC(=S)Nc2cccnc2Cl)cc1`?
EBV LMP1 NFkB: -20.6; Peg3 prom inh: -380.0; TWEAK-Fn14 inh: 73.0*; MITF TRPM1 inh: -151.4; Shn3 3UTR inh: -51.9; TROY NFkB inh: 43.8

How did CSc1ccc(/C=C(\C#N)C(=O)NC2CCCCC2C)cc1 (configuration not stated) do in these assays?
EBV LMP1 NFkB: 0.6; Peg3 prom inh: -17.9; TWEAK-Fn14 inh: 35.1; MITF TRPM1 inh: -2.5; Shn3 3UTR inh: 15.3; TROY NFkB inh: -11.3

Results for Cc1ccc(Cc2c(-c3ccc(C)cc3)nc3c(C)cc(Br)cn23)cc1 ?
Peg3 prom inh: -7.0; TWEAK-Fn14 inh: 7.9; Shn3 3UTR inh: -4.7; TROY NFkB inh: -22.1

What do the screens show for `CC(=O)Oc1ccc(N2C(=O)C3C4C=CC(CO)(O4)C3C2=O)cc1` (configuration not stated)?
EBV LMP1 NFkB: -4.0; Peg3 prom inh: 25.9; TWEAK-Fn14 inh: -5.3; MITF TRPM1 inh: 11.8; Shn3 3UTR inh: 0.5; TROY NFkB inh: 7.1

How did CCOC(=O)C1(Cc2cccc(OC)c2)CCCN(C(=O)c2cc(CC(C)C)[nH]n2)C1 (configuration not stated) do in these assays?
EBV LMP1 NFkB: -24.1; Peg3 prom inh: -239.1; TWEAK-Fn14 inh: -12.9; MITF TRPM1 inh: -66.2; Shn3 3UTR inh: -56.8; TROY NFkB inh: -56.6

How did Cc1c(C(=O)N2CCc3ccccc3C2)sc2nc(-c3ccccc3)cn12 do in these assays?
EBV LMP1 NFkB: -6.9; Peg3 prom inh: -34.6; TWEAK-Fn14 inh: -19.1; MITF TRPM1 inh: -2.0; Shn3 3UTR inh: -12.2; TROY NFkB inh: -17.1

Results for Cn1c(=O)n(CCc2ccccc2)c(=O)c2c1nc1n2CCCN1CCc1ccccc1 ?
EBV LMP1 NFkB: 5.8; Peg3 prom inh: 68.8*; TWEAK-Fn14 inh: 46.9; MITF TRPM1 inh: 14.5; Shn3 3UTR inh: 9.6; TROY NFkB inh: 36.7

Results for Cc1cccc(C(=O)Nc2ccc(C(=O)/C=C/c3ccncc3)cc2)c1 ?
EBV LMP1 NFkB: 38.3; Peg3 prom inh: 102.0*; TWEAK-Fn14 inh: -13.4; MITF TRPM1 inh: 54.8; Shn3 3UTR inh: 84.7; TROY NFkB inh: 57.6*

Results for COc1ccc(C(=O)Nc2cccc3cccnc23)cc1OC ?
EBV LMP1 NFkB: -1.0; Peg3 prom inh: -89.6; TWEAK-Fn14 inh: -0.5; MITF TRPM1 inh: -53.3; Shn3 3UTR inh: -16.8; TROY NFkB inh: -38.9

What do the screens show for `O=C(CN1CC(c2ccccc2)CC1=O)N/N=C/c1cc(Br)ccc1O` (configuration not stated)?
EBV LMP1 NFkB: 1.0; Peg3 prom inh: 45.9; TWEAK-Fn14 inh: -10.3; MITF TRPM1 inh: 10.4; Shn3 3UTR inh: 88.0*; TROY NFkB inh: -2.5

How did COc1ccc(CC(=O)OCC(=O)N2CCN(S(=O)(=O)c3ccc(C)cc3C)CC2)cc1 do in these assays?
EBV LMP1 NFkB: 69.1*; Peg3 prom inh: 2.0; TWEAK-Fn14 inh: -5.9; MITF TRPM1 inh: -1.0; Shn3 3UTR inh: -16.3; TROY NFkB inh: 6.2

Results for O=C(CSc1nc2c(c(=O)n1-c1ccc(F)cc1)SCC2)Nc1ccc2c(c1)OCO2 ?
EBV LMP1 NFkB: 0.4; Peg3 prom inh: 13.8; TWEAK-Fn14 inh: -6.0; MITF TRPM1 inh: 1.7; Shn3 3UTR inh: -4.8; TROY NFkB inh: -7.5

What do the screens show for `COc1cc(-c2cnc3c(NC=O)cc(-c4ccccc4)cn23)cc(OC)c1OC`?
Peg3 prom inh: 9.9; TWEAK-Fn14 inh: 18.6; Shn3 3UTR inh: -2.4; TROY NFkB inh: 24.4

Results for CC(C)c1ccc(S(=O)(=O)/N=C2/C=C(Sc3ncn[nH]3)C(=O)c3ccccc32)cc1 ?
EBV LMP1 NFkB: -0.7; Peg3 prom inh: 63.7*; TWEAK-Fn14 inh: 92.3*; MITF TRPM1 inh: 59.9; Shn3 3UTR inh: 79.1; TROY NFkB inh: 62.1*

How did CCc1ccc(N2CC(C(=O)Nc3ccc4c(c3)OCO4)CC2=O)cc1 (configuration not stated) do in these assays?
EBV LMP1 NFkB: -2.8; Peg3 prom inh: 7.0; TWEAK-Fn14 inh: -6.7; MITF TRPM1 inh: 1.5; Shn3 3UTR inh: 4.3; TROY NFkB inh: 5.3

How did Nc1c(N(CCC2=CCCCC2)C(=O)COc2ccc(F)cc2Cl)c(=O)[nH]c(=O)n1Cc1ccccc1 do in these assays?
EBV LMP1 NFkB: 6.1; Peg3 prom inh: 106.0*; TWEAK-Fn14 inh: 42.4; MITF TRPM1 inh: 97.5*; Shn3 3UTR inh: 77.5; TROY NFkB inh: 10.2

How did CCCOc1ccc(C(=O)NC(=S)NNC(=O)c2c(-c3ccccc3)noc2C)cc1 do in these assays?
EBV LMP1 NFkB: -1.8; Peg3 prom inh: 9.5; TWEAK-Fn14 inh: 6.1; MITF TRPM1 inh: -8.2; Shn3 3UTR inh: 47.6; TROY NFkB inh: 9.0

Results for Cn1cnc([N+](=O)[O-])c1Oc1ccccc1 ?
EBV LMP1 NFkB: -2.9; Peg3 prom inh: 16.0; TWEAK-Fn14 inh: 15.5; MITF TRPM1 inh: -2.8; Shn3 3UTR inh: -24.5; TROY NFkB inh: 2.5

Results for CCc1cc2c(=O)c(-c3ccc4c(c3)OCCO4)coc2c(CN2CCCCC2C)c1O (configuration not stated) ?
EBV LMP1 NFkB: -4.9; Peg3 prom inh: -78.2; TWEAK-Fn14 inh: 31.0; MITF TRPM1 inh: -32.8; Shn3 3UTR inh: -12.9; TROY NFkB inh: 72.3*

What do the screens show for `O=C(O)C1(Nc2ccccc2)CCCC1`?
EBV LMP1 NFkB: -4.7; Peg3 prom inh: -7.7; TWEAK-Fn14 inh: -7.5; MITF TRPM1 inh: 2.5; Shn3 3UTR inh: 7.4; TROY NFkB inh: -10.7

How did COc1cc2c3nnc(-c4ccc(F)cc4)c-3cn(Cc3cccc(F)c3)c2cc1OC do in these assays?
EBV LMP1 NFkB: -5.4; Peg3 prom inh: 95.8*; TWEAK-Fn14 inh: -19.4; MITF TRPM1 inh: 75.3*; Shn3 3UTR inh: -7.6; TROY NFkB inh: -7.2

How did O=C(c1ccco1)N1CCN(c2nc3ccccc3c(=O)n2-c2ccccc2)CC1 do in these assays?
EBV LMP1 NFkB: 5.9; Peg3 prom inh: 18.2; TWEAK-Fn14 inh: -22.1; MITF TRPM1 inh: 12.2; Shn3 3UTR inh: 3.0; TROY NFkB inh: 61.0*
